# Bioassay records (PubChem BioAssay)
# Integrin act MD: qHTS for Activators of Integrin-Mediated Alleviation for Muscular Dystrophy; Potency, µM (top dose mostly 38.3 µM), inactives show at the highest dose activation, usual class: activators; 350,000 compounds, 0.064% hits; alpha7betagal myoblasts, beta-gal FDG fluorescence, 48 h; AID 624291, 2012;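 also: potency is read from the fitted curve at half-maximal effect; 100% = response of the positive control SU9516; nearly all actives have a fitted effect of over 60% in size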
#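 alpha7betagal+/- myoblasts (passage 13, 250/well) treated 48 h at 37C with compounds at 1:260 dilution of DMSO stock. Lysed, then beta-galactosidase activity read as FDG fluorescence (ex 480/em 540) after 30 min, with pre-read for autofluorescence.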
# Gal4-VP16 FLuc: VP16 counterscreen qHTS for inhibitors of ROR gamma transcriptional activity | Potency, µM (doses to about 53.6 µM), without a hit: at the highest dose activity, negative = inhibition, usual class: inhibitors | 310,000 compounds, 3.5% hits | Drosophila S2 Gal4-VP16 UAS-luciferase, luminescence, 20 h | AID 2546, 2010;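 also: Gal4-VP16 expression switched on by copper sulfate through the metallothionein promoter; potency is read from the fitted curve at half-maximal effect; % is scaled to controls: 0 for no effect and ±100 for the full control effect; nearly all actives have a fitted effect of over 50% in size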
# Giardia kill: Small Molecules that selectively kill Giardia lamblia: qHTS. Giardia lamblia trophozoite viability. activity change, % at 7.66 µM, hits read low. 340,000 compounds, 0.15% hits. AID 540267, 2011; in the data active = activity change below about -80%; inconclusive = between about -30% and that limit;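 also: parasites exposed to compound for two days anaerobically before the ATP read; % is scaled to controls: 0 for no effect and ±100 for the full control effect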
#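 ATP-content bioluminescence gauges trophozoite survival. Cells (100/well) receive compound and incubate anaerobically for 48 hrs at 37 deg C; detection reagent follows for 15-30 min at room temperature.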
# RORgamma inh: qHTS for inhibitors of ROR gamma transcriptional activity; Potency, µM (doses to about 53.6 µM), for inactives: at the top dose activity change, negative = inhibition, most hits filed as inhibitors; Nuclear receptor ROR-gamma (Mus musculus), P51450; Drosophila S2 Gal4-RORgamma UAS-luciferase reporter, 20 h; 310,000 compounds, 5.4% hits; also: potency is read from the fitted curve at half-maximal effect; % is scaled to controls: 0 for no effect and ±100 for the full control effect; nearly all actives have a fitted effect of over 60% in size
#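 Luciferase reporter read in Schneider cells carrying Gal4-RORγ (mouse) and UAS-Photinus luciferase; cells given compound 1 h before 700 uM copper sulfate induction, then incubated 20 h at ambient temperature.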
# ERG-DNA inh: qHTS for Small Molecule Inhibitors of the ERG Ets/DNA interaction. Transcriptional regulator ERG (Homo sapiens), P11308. fluorescence polarization, His-ERG Ets domain / labelled DNA. Potency, µM (top dose mostly 76.9 µM), inactives show at the top dose FP activity, negative = inhibition, hits mostly inhibitors. AID 624246, 2012. 370,000 compounds, 0.028% hits; active = well fitted inhibition curve with a large enough effect in the polarisation, with a control signal flat; inconclusive = small, poorly fitted or top-dose-only effect, or effect the other way, or a change in a side signal; inactive = no such curve, though single readings can be large or run the other way; the % refers to the polarisation;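 also: polarization taken with two DNA probes labelled with fluorescein and Texas red; potency is read from the fitted curve at half-maximal effect; % of control where 0% means no effect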
# Target sequence (P11308 whole entry, looked up, the tested form may be a part): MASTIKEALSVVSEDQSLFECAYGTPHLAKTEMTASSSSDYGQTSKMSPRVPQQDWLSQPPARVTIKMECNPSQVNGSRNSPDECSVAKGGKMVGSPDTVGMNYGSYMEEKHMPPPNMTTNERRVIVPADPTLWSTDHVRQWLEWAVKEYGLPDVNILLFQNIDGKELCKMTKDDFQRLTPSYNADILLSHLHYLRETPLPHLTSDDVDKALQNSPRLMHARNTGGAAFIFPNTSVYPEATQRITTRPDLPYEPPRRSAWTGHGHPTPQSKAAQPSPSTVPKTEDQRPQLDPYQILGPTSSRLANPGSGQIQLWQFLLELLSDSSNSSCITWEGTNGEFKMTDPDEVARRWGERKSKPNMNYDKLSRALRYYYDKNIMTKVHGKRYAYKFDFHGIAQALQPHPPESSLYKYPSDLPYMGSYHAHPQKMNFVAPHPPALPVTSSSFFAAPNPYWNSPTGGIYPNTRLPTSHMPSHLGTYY
#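 His-tagged ERG Ets domain (1 uM in the protein solution; 300mM KCl, 50mM Tris-HCl, 1mM EDTA, 1mM DTT, pH 7.5) received compound, then a probe mix of 5 nM fluorescein-DNA and 100nM Texas-615-DNA. Fluorescence polarization was read for both dyes.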
# Active calls of the source: *; ? = inconclusive; . = no result shown; [ ] = another dose, or the depositor's remark. The full list was thinned out, with hits kept by preference. Unless noted, calls follow the shape of the dose curve; as a rule, active = well fitted curve in the direction sought with a large enough effect; inconclusive = small, poorly fitted or top-dose-only effect, or another doubt; inactive = no such curve, though single readings can be large; an effect the other way counts as inactive or inconclusive.
SMILES,Integrin act MD,Gal4-VP16 FLuc,Giardia kill,RORgamma inh,ERG-DNA inh
COc1ccc(OC)c(NC(=O)N(C)CCc2c(C)nn(C)c2C)c1,.,.,.,.,6%
O=C(Nc1ccc(OCC(F)(F)C(F)F)c(C(F)(F)F)c1)c1ccccc1O,-27%,-8%[0.365 µM],-6,7.9µM*,-3%
CC(=O)NC(c1cccc([N+](=O)[O-])c1)c1ccc2cccnc2c1O (stereo not drawn),-51%,2µM*,-15,1.4µM*,-9%
CCOc1ccc(/C=N/NC(=O)c2[nH]ncc2Br)c(O)c1,-14%,11µM*,13,3.5µM*,4%
C=C(C)OC(C)=O,.,9%,.,-19%,.
CN=c1scc(-c2ccco2)n1/N=C/c1ccc(O)c(O)c1,-20%,0.71µM*,-27,0.089µM*,1%
COc1cc(N(C)C)cc(CN(C)CCc2ccc([N+](=O)[O-])cc2)c1O,.,-2%,.,?,.
CC(=O)N(C1CC(C)C(C#N)(C#N)C1(C#N)C#N)N(C)C (stereo not drawn),-63%,-4%[10 µM],1,7.9µM*,0%
Fc1ccc(N=C2NN=C(c3cc(F)ccc3F)CS2)cc1,-33%,?,0,?,-10%
O=C1c2ccccc2C(=O)c2c1cccc2N(CCO)CCO,-9%,-10%,?,?,7%
CC1(C)CC(=O)C2=C(C1)NC(Nc1nc3ccccc3o1)=NC2c1ccccc1Cl (stereo not drawn),.,.,4,.,.
Cc1cccc(-c2cc3c(nn2)-c2ccccc2C3=O)c1,17%,?,?,-15%,-3%
O=C(NC(=S)Nc1cccc(Cl)c1Cl)C1CC1,8%,4.5µM*,7,2.5µM*,-3%
Cc1ccc(Nc2c(-c3ccccn3)nc3cc(C)ccn23)cc1,-70%,?,-23,13µM*,-7%
CC(=O)Nc1ccc(N(C(=O)c2ccco2)C(C(=O)NC2CCCC2)c2ccc(N(C)C)cc2)cc1 (stereo not drawn),-33%,-1%,-10,10µM*,5%
Cc1nc2sc(-c3ccccc3)cc2c(=O)n1-n1cccc1,4%,8%,6,5%,0%
O=c1c2cn[nH]c2[nH]c(=S)n1-c1ccccc1Cl,19%,-1%,-28,10µM*,-9%
COc1ccccc1-c1cn(-c2ccccc2)c(=S)[nH]1,-18%,5.6µM*,16,2.8µM*,-4%
O=c1[nH]c(Cc2ccccn2)nc2scc(-c3ccccc3Cl)c12,-18%,11µM*,3,6.3µM*,6%
CC(C)(C)c1ccc(OCc2ccc(C(=O)N/N=C3\CC4CC=CC34)cc2)cc1 (stereo not drawn),-24%,4.5µM*,4,7.9µM*,2%
CC(=O)OC1CC[C@]2(C)C(CC[C@@]3(C)C2C(=O)C=C2C4C(C)C(C)CC[C@@]4(C(=O)O)CCC23C)C1(C)C (stereo partly drawn),.,-8%,.,0.63µM*,.
CCOC(=O)Cc1cc(=O)n2[nH]cc(-c3cccc(Br)c3)c2n1,-19%,?,-16,13µM*,-2%
Cc1sc2ncnc(N3CCCCC3)c2c1C,-20%,-8%,8,1%,-1%
CC(Oc1ccccc1)C(=O)Nc1ccc(C(=O)OCc2cc(=O)n3ccsc3n2)cc1 (stereo not drawn),.,.,.,.,-1%
COc1ccc(NC(=O)COC(=O)c2c(C)noc2C)cc1Cl,-3%,.,.,.,.
SMILES,Integrin act MD,Gal4-VP16 FLuc,Giardia kill,RORgamma inh,ERG-DNA inh
COc1cccc(CNC(=S)NC2CC2)c1,?,-29%,0,10µM*,0%
CCOc1cc(C(=S)N2CCOCC2)ccc1OS(=O)(=O)c1ccc(C)cc1,?,17%,13,8%,6%
COc1ccc(C(=O)NC(=S)Nc2cccnc2)cc1Cl,16%,-8%,39,10µM*,5%
COc1ccc(Cl)cc1NC(=O)CSc1nc(=O)n(Cc2ccco2)c2c1CCC2,.,.,.,.,8%
O=C(CC(=O)N/N=C/c1c(F)cccc1Cl)NCCc1ccccc1,0%,-3%,2,16%,-11%
O=C(N/N=C/c1ccc(Cl)cc1Cl)c1cccc(N2CCCC2=O)c1,10%,-3%,15,8%,-3%
CC(=O)Oc1cc(OC(C)=O)c2c(=O)cc(-c3ccc(OC(C)=O)c(OC(C)=O)c3)oc2c1,.,35µM*,.,?,.
CCOc1ccccc1NC(=O)C1=C(C)NC(=S)NC1c1cccs1 (stereo not drawn),-5%,20µM*,23,6.3µM*,.
O=C(N/N=C/c1c(O)n(-c2ccccc2Cl)c(=O)c2ccccc12)C1COc2ccccc2O1 (stereo not drawn),4%,2.8µM*,18,4µM*,20%
FC(F)(F)c1ccc(Cl)c(NC(=S)NC2CC2)c1,-8%,18µM*,3,16µM*,28%
C(=C\c1ccccc1)/CN1CCN(c2ncnc3c2oc2ccccc23)CC1,9%[7.66 µM],18µM*,13,?,2%
Cc1ccc2c(c1)COc1c3ccc(C(=O)NCC4CC4)cc3nn1-2,-23%,-24%,12,-39%,2%
COc1ccc(-n2c(-c3ccc(Cl)cc3)c[n+]3c2CCc2ccccc2-3)cc1,-53%,13µM*,-6,?,7%
COc1ccc(NC(=O)Cn2c(=O)n(CCc3ccccc3)c(=O)c3c4c(sc32)CCCC4)cc1,.,.,.,.,0%
O=C(NNC1=C(C(=O)C(F)(F)F)CCC1)c1ccc(Br)cc1,-19%,?,3,?,.
COc1ccc(S(=O)(=O)Nc2cc3c4c(c2)CC(=O)N4CCC3)cc1OC,0%,.,.,.,.
Cc1ccc(NC(=S)Nc2ccc3cn[nH]c3c2)cc1C,22%,5µM*,3,13µM*,-13%
Cc1ccc(NC(=O)c2ccc(NCCCN3CCOCC3)c([N+](=O)[O-])c2)cc1Cl,-36%,-21%,4,18%,-5%
Cc1ccc(CNC(=O)C(C)n2c(=O)cc(-c3ccccc3)c3c(C)nn(C)c32)cc1 (stereo not drawn),.,.,.,.,-4%
CC(=O)O[C@@H]1[C@@H](O)CN[C@@H]1Cc1ccccc1,.,0.28µM*,-83*,0.5µM*,.
N#C/C(=C(/O)COC(=O)CCc1ccc(S(=O)(=O)N2CCOCC2)cc1)c1nc2ccccc2[nH]1,-53%,20µM*,-8,8.9µM*,-2%
CCOC(=O)c1oc2ccc(/C=N/O)c(Cl)c2c1C,9%,3.2µM*,9,0.56µM*,-8%
COc1ccc2c(c1)O/C(=C\c1sccc1C)C2=O,1%,3%,-17,17%,-3%
CN(c1ccccc1)S(=O)(=O)c1ccc(C(=O)Nc2nnc(-c3ccco3)o2)cc1,-14%,1.1µM*,-2,0.71µM*,12%
CC(=O)Oc1ccc2nc(/C=C/c3ccccc3)oc(=O)c2c1,-38%,?,6,6.3µM*,2%
